This is an account of results in the supplement of paper PMC4237247.

SMILES strings stand for the structures.

The subject of the experiment is HeLa. Briefly: percent cells in S phase; higher = more S arrest. As to conditions: 10 µM; 20 h; hit class: G1-phase inhibitor. As to the method: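 HTS of 79,827 drug-like compounds at 10 uM. HeLa cells in 384-well plates were treated for 20 h, fixed, stained with Vybrant DyeCycle Green and scanned on an Acumen eX3 cytometer to give per-well cell cycle profiles (% cells in each phase). The plate Z' was 0.51. Only hits are listed: G1 hits >4 SD and S hits >5 SD from the mean.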
On to `C/C(=C\c1ccc(Cl)cc1)[N+](=O)[O-]`, for which the “percent cells in S phase” value was 4.01%.

Turning to `CNC1CC2OC(C)(C1OC)n1c3ccccc3c3c4c(c5c6ccccc6n2c5c31)C(=O)NC4` (centres undefined), the “percent cells in S phase” value came to 5.4%. In the case of `O=[N+]([O-])c1ccc(NCCO)c2ncccc12` it was 4.86%; in that of `C/C=C(/C)C(=O)O[C@H]1C(C)=C2[C@H]([C@@H]1OC(=O)CCCCCCC)[C@@](C)(OC(C)=O)C[C@H](OC(=O)CCC)[C@@]1(O)[C@H]2OC(=O)[C@@]1(C)O`, 7.22%. On to `C[C@@H]1O[C@@H](O[C@H]2C[C@@H](O)[C@]3(CO)[C@H]4[C@H](O)C[C@]5(C)[C@@H](C6=CC(=O)OC6)CC[C@]5(O)[C@@H]4CC[C@]3(O)C2)[C@H](O)[C@H](O)[C@H]1O`, for which the “percent cells in S phase” value is 15%. Take `C[C@@]12C(=O)OC(=O)[C@]1(C)[C@H]1CC[C@@H]2O1`: the “percent cells in S phase” value came out at 8.95%. In the case of `C[C@@H]1C[C@@H]([C@H](O)CC2CC(=O)NC(=O)C2)C(=O)[C@@H](C)C1` [Cycloheximide] it was 6.83%; in that of `CC(C)(C)c1cc(C=C(C#N)C#N)cc(C(C)(C)C)c1O`, 8.81%. On to `CNc1ccc2oc(C[C@H]3O[C@@]4(CC[C@H]3C)O[C@H]([C@H](C)C(=O)c3ccc[nH]3)[C@H](C)C[C@H]4C)nc2c1C(=O)O`, for which the “percent cells in S phase” value was found to be 6.33%.
